The source of these data is PubChem BioAssay (NCATS).

SMILES strings stand for the structures. Records with an inconclusive call do not appear. Calls of active or inactive are those of the source. Unless noted, the call rests on the fitted dose curve; in most records, active means well fitted curve in the direction sought with a large enough effect; inconclusive means small, poorly fitted or top-dose-only effect, or another doubt; inactive means no such curve, though single readings can be large; an effect the other way counts as inactive or inconclusive.

Test [1] deals with Lysosomal acid glucosylceramidase (Homo sapiens) (UniProt P04062). The test is described as follows: Glucocerebrosidase-p2 (AID 348; in the data active means potency below about 10 µM; further: potency means the concentration at half of the fitted maximal effect). To be noted: purified GBA, blue fluorogenic substrate, 40 min. Summed up: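 Normal human glucocerebrosidase (0.2 nM) with blue fluorogenic substrate (80 uM final) in citrate/phosphate pH 5.9 with 10mM sodium taurocholate, 0.01% tween-20; 40 min RT, NaOH/glycine stop; fluorescence Ex 365/Em 440; AC50 from a titration from 0.6 nM upwards.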

The target in test [2] is Glucocorticoid receptor (Homo sapiens) (UniProt P04150). Kind of test: GR-GFP Redistribution (AID 450;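 active means compounds whose dose series gives a full or clear partial fitted curve of increased nuclear translocation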; further: potency means the concentration at half of the fitted maximal effect). The settings on record: U2OS GR-GFP nuclear translocation, laser cytometry, 2 h.
Test [3] has the same target. The test is described as follows: GR-EFC Redistribution (AID 451; calls by dose curve; further: potency means the concentration at half of the fitted maximal effect). The settings on record: CHO-K1 GR-EFC translocation, beta-gal luminescence, 2 h. The method in brief:
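CHO-K1 cells expressing nuclear EA and GR-ED fragments of b-gal; compounds titrated up to 46 uM final, 2 h at 37 C. GR nuclear translocation read as complemented b-gal luminescence after 1 h RT detection.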

The target of test [4] is Mitogen-activated protein kinase 10 (Mus musculus) (UniProt Q61831). The test is described as follows: JNK3 AlphaScreen Assay (AID 530; active means well fitted curve in either direction with a large enough effect, not every such curve was filed as active;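 further: kinase came from lysate of stimulated human HepG2 cells; signal reports phosphorylation of biotinylated GST-cJun 1-79 at Ser73 with 10 µM ATP; on the % scale 0 is the no-effect control and ±100 the full control effect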). The settings on record: JNK3 lysate, c-Jun phosphorylation; series mostly up to 57.1 µM. Summed up: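 HepG2 lysate (IL-1b/TNFa pre-activated) + biotin-GST-cJun 1-79 + anti-pSer73 cJun; cpd titration, 15 min RT; ATP 10 uM start; Tris pH 7.6, MgCl2, DTT, vanadate; beads in EDTA buffer; AlphaScreen.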

The target in test [5] is 3',5'-cyclic-AMP phosphodiesterase 4B (Homo sapiens) (UniProt Q07343). The test is described as follows: qHTS Assay for Inhibitors of PDE-IV (AID 607; active means well fitted activation curve with a large enough effect in the main read-out, with a control signal flat, not every such curve was filed as active; further: % of control where 0% means no effect). The settings on record: HEK293 ACTOne CNG channel cells, membrane potential fluorescence; series mostly up to 22.9 µM. The method in brief: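 ACTOne HEK293 cells carry a modified cAMP-gated CNG channel and express endogenous PDE4; plated 1000 cells/well, compounds up to 22.9 uM final. Membrane-potential dye fluorescence (ex 535/em 590) was read; parental cells received 10 uM forskolin + 100 uM RO 20-1724.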

For test [6], the target named is Cytochrome P450 3A4 (Homo sapiens) (UniProt P08684). Kind of test: qHTS Assay for Activators of Cytochrome P450 3A4 (AID 885). Further: nearly all actives have a fitted effect of over 65% in size. The settings on record: recombinant CYP3A4, Luciferin-PPXE luminescence, 60 min; series mostly up to 57.1 µM. Summed up: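 CYP3A4 activity: Luciferin-PPXE O-dealkylation, 25uM substrate, 200mM KPO4, RT throughout. Read-out is luciferase luminescence; higher values reflect activation.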

Test [7] in a line: qHTS Assay for Identification of Small Molecule Agonists for Hypoxia Response Element Signaling Pathway (AID 914; active means well fitted activation curve with a large enough effect in the signal ratio, with a control signal flat, not every such curve was filed as active; the % refers to the signal ratio; further: potency means the concentration at half of the fitted maximal effect). To be noted: ME-180 HRE-bla reporter, beta-lactamase ratio, CoCl2, 17 h; activation: stronger effect = higher value. The method in brief:
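Cells were plated overnight, pin-dosed with compound in a titration series, co-stimulated with EC50 CoCl2 and incubated 17 hours at 37 degrees Celsius. CCF4 substrate was then loaded, and AC50 values came from the 460nm/530nm ratio.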

Test [8] in a line: qHTS Assay for Lipid Storage Modulators (AID 1519; calls by dose curve; on activity change, negative = inhibition: on the % scale 0 is the no-effect control and ±100 the full control effect). The settings on record: Drosophila S3 cells, BODIPY lipid droplet/cell ratio, laser cytometry, cells loaded with oleic acid; for activity change, negative = inhibition: at 57.5 µM (top of the series). Summed up: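 Cells seeded at 5,000 per well were treated with compounds over a concentration series and loaded with oleic acid (400 uM, as added). Lipid droplet fluorescence (488 nm excitation, 500-530 nm channel) was read by laser-scanning cytometry and normalized to 20 uM Triacsin C.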

Test [9] addresses Dual specificity protein kinase CLK4 (Homo sapiens) (UniProt Q9HAZ1). Kind of test: qHTS Assay for Inhibitors of CDC-like Kinase 4 (Kinase-Glo Assay) (AID 1770). Further: on the % scale 0 is the no-effect control and ±100 the full control effect; nearly all actives have a fitted effect of over 65% in size. To be noted: recombinant Clk4, Kinase-Glo ATP depletion luminescence; series mostly up to 66.7 µM. The method in brief: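 Luminescent ATP-depletion read-out (Kinase-Glo) after 4.5 h room-temperature reaction of Clk4 (25 nM final) with RS peptide (100 uM) and ATP (1 uM), pH 7.5 Tris buffer with MgCl2 and DTT.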

Test [10] has the same target. The test is described as follows: qHTS Assay for Inhibitors of CDC-like Kinase 4 (ADP-Glo Assay) (AID 1771). Further: on the % scale 0 is the no-effect control and ±100 the full control effect; nearly all actives have a fitted effect of over 70% in size. To be noted: recombinant CLK4, ADP-Glo luminescence; series mostly up to 80 µM. The method in brief:
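In this ADP-Glo format, 1 uM ATP and 100 uM RS peptide served as substrates for 25 nM Clk4 in Mg2+/EGTA/DTT/Triton buffer; reactions ran 1 hr at room temperature before luminescent ADP quantification.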

Test [11] shares this target. The test is described as follows: qHTS Assay for Inhibitors of CDC-like Kinase 4 (ADP-FP Assay) (AID 1795).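 Further: recombinant human CLK4 phosphorylating RS repeat peptide at 1 µM ATP; on the % scale 0 is the no-effect control and ±100 the full control effect; nearly all actives have a fitted effect of over 60% in size.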 To be noted: Transcreener ADP fluorescence polarization; series mostly up to 50 µM. Summed up: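 Kinase activity was measured as ADP production using Transcreener orange tracer (4 nM) and ADP antibody (1 ug/mL) fluorescence polarization, with ADP calculated from a calibration curve. The 1 h reaction contained 6.25 nM Clk4, 1 uM ATP and 100 uM RS peptide at pH 7.5 with Mg2+.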

Test [12] concerns the target Ubiquitin carboxyl-terminal hydrolase 1 (Homo sapiens) (UniProt O94782). The test is described as follows: Inhibitors of USP1/UAF1: Pilot qHTS (AID 504865).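 Further: rhodamine fluorescence freed from ubiquitin-rhodamine substrate followed over time; top concentration of the series differs between compounds; on the % scale 0 is the no-effect control and ±100 the full control effect; nearly all actives have a fitted effect of over 35% in size.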 To be noted: purified USP1/UAF1, Ub-rhodamine cleavage fluorescence; series mostly up to 54.9 µM. Summed up: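 Deubiquitinase activity followed as kinetic rhodamine fluorescence release from 150 nM Ub-Rho. 1 nM USP1/UAF1 with compound, after 15 min room-temperature preincubation, in HEPES pH 7.8 buffer containing TCEP, EDTA, BSA and Tween-20.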

The target in test [13] is Cytochrome P450 1A2 (Homo sapiens) (UniProt P05177). Kind of test: p450-cyp1a2 (AID 410; calls by dose curve; further: potency means the concentration at half of the fitted maximal effect;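 on activity change, negative = inhibition: -100% = full effect of reference inhibitor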). To be noted: recombinant CYP1A2, luciferin-ME demethylation, luminescence; series mostly up to 57 µM. Summed up:
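Read-out is luminescence from luciferin produced by CYP1A2 demethylation of Luciferin-ME (100uM, at Km). Detection reagent stopped the 60 min NADPH-dependent reaction; signals were normalized to 57 uM furafylline.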

Test [14] in a line: NFAT Signaling Pathway (AID 444; active means well fitted curve in either direction with a large enough effect, not every such curve was filed as active;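 further: carbachol stimulus at about its EC50 of 1 µM final; on the % scale 0 is the no-effect control and ±100 the full control effect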). To be noted: Jurkat NFAT-bla M1, carbachol, beta-lactamase ratio, 5 h; at 7.69 µM (top of the series) unless noted. The method in brief:
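Jurkat cells with NFAT-driven β-lactamase reporter and co-expressed M1 receptor, stimulated with carbachol (final 1 uM, ~EC50), compound titration, 5 h at 37 °C. CCF4 loaded 1 h at RT; 460/530 nm ratio gave %activity and AC50.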

Test [15] in a line: Stat Signaling Pathway (AID 446; active means well fitted curve in either direction with a large enough effect, not every such curve was filed as active;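 further: ME-180 cervical cancer cells given 40 pM IL-6 alongside compound; SIE-controlled beta-lactamase reporter measured as 460/530 nm FRET emission ratio; on the % scale 0 is the no-effect control and ±100 the full control effect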). The settings on record: ME-180 (cervical carcinoma) SIE beta-lactamase reporter, IL-6 stimulated, 5 h; at 7.69 µM (top of the series) unless noted. The method in brief:
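Compound effects on IL-6-induced STAT reporter activity were measured in ME-180 cells. After overnight culture, cells were co-treated with 40 pM IL-6 for 5 hrs before beta-lactamase substrate loading at room temperature.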

The target in test [16] is Cytochrome P450 3A4 (Homo sapiens) (UniProt P08684). The test is described as follows: qHTS Assay for Inhibitors and Substrates of Cytochrome P450 3A4 (AID 884). Further: potency means the concentration at half of the fitted maximal effect; nearly all actives have a fitted effect of over 50% in size. The settings on record: recombinant CYP3A4, Luciferin-PPXE luminescence; series mostly up to 57.1 µM. The method in brief: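 Luminescent readout of luciferin produced by CYP3A4 (20 nM) dealkylation of Luciferin-PPXE, 25 uM (its KM). NADPH-driven reaction ran 60 min at RT after 10 min compound preincubation; data scaled to 57 uM ketoconazole as 100% inhibition.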

Test [17] concerns the target Cytochrome P450 2C19 (Homo sapiens) (UniProt P33261). Kind of test: qHTS Assay for Inhibitors and Substrates of Cytochrome P450 2C19 (AID 899). Further: potency means the concentration at half of the fitted maximal effect; nearly all actives have a fitted effect of over 60% in size. To be noted: recombinant CYP2C19, luciferin-H EGE luminescence; series mostly up to 57.1 µM. Summed up: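 Signal comes from luciferase acting on luciferin released by CYP2C19-mediated hydroxylation of Luciferin-H EGE, 10uM (KM). Assay mix: 5nM enzyme, 50mM KPO4; 60 min at 37C with NADPH regeneration. Data normalized against 57uM ketoconazole.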

[18] abbreviates: measured here: cell count channel max response.
The mark [19] stands for this setting: measured here: lipid channel max response.

Ubiquitin carboxyl-terminal hydrolase 1 (Homo sapiens), sequence (O94782 whole entry, looked up): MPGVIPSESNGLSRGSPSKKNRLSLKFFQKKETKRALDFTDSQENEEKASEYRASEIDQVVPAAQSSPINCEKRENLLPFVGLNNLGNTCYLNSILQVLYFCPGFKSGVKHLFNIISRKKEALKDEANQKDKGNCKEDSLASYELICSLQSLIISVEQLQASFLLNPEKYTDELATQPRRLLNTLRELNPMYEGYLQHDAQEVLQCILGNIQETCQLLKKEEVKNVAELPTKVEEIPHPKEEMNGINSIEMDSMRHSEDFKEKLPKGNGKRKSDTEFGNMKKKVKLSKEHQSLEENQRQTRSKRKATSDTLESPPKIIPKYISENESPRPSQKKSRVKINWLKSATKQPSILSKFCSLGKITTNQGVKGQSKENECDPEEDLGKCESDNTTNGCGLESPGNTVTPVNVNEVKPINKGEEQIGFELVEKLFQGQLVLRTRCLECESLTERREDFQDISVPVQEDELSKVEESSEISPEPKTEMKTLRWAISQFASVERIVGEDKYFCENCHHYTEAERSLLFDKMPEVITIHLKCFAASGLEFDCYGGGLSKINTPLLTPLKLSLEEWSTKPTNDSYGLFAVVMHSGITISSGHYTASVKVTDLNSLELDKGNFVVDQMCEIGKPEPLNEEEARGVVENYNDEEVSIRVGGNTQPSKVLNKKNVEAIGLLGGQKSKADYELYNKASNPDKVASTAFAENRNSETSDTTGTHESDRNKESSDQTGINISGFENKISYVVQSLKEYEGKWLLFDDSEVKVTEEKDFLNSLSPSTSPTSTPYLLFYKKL
Lysosomal acid glucosylceramidase (Homo sapiens), sequence (P04062 whole entry, looked up): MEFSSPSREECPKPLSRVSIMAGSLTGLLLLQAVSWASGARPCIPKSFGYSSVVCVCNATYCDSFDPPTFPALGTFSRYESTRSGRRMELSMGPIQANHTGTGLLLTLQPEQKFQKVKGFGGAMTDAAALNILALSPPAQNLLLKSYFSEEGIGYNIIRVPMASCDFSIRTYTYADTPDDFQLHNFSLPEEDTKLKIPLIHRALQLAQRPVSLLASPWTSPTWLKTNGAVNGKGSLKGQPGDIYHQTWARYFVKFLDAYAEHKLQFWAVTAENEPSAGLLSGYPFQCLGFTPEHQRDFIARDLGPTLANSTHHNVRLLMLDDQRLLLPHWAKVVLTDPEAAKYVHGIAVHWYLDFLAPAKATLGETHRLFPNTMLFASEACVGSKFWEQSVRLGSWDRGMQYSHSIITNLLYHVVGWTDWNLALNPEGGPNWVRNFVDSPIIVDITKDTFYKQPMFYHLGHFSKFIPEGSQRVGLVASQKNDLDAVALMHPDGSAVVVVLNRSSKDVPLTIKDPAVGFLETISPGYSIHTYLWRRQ
3',5'-cyclic-AMP phosphodiesterase 4B (Homo sapiens), sequence (Q07343 whole entry, looked up): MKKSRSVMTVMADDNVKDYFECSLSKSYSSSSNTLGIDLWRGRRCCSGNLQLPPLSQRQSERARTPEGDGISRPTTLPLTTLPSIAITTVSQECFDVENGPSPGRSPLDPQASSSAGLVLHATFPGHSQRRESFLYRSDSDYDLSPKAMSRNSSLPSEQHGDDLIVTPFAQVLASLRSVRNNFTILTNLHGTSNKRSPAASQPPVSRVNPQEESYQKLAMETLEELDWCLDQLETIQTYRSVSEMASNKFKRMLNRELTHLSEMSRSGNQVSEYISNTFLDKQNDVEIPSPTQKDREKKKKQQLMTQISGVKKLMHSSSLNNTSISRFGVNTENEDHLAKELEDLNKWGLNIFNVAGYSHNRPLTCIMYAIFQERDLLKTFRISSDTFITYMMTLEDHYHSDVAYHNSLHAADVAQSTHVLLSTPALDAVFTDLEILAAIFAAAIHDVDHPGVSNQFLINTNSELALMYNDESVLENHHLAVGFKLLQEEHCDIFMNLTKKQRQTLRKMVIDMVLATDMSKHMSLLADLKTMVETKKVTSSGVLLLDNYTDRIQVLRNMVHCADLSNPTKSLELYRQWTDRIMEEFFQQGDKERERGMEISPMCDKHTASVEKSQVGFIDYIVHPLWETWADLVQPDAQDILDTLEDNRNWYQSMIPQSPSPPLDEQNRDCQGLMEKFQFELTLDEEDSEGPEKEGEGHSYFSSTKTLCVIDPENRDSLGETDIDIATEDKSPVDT
Cytochrome P450 3A4 (Homo sapiens), sequence (P08684 whole entry, looked up): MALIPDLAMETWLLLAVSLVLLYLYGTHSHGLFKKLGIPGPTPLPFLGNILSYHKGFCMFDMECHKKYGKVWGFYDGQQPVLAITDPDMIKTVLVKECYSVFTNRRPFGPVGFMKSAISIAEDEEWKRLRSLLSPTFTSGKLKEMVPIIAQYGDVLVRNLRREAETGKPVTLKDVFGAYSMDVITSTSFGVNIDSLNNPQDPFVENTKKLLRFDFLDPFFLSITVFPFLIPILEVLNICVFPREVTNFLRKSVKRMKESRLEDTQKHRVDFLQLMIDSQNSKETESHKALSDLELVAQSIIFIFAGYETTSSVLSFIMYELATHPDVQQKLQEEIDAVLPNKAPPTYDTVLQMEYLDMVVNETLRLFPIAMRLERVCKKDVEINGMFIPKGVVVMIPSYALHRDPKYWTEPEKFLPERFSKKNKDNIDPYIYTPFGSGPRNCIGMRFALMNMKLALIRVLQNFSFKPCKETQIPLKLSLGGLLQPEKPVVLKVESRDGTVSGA
Cytochrome P450 1A2 (Homo sapiens), sequence (P05177 whole entry, looked up): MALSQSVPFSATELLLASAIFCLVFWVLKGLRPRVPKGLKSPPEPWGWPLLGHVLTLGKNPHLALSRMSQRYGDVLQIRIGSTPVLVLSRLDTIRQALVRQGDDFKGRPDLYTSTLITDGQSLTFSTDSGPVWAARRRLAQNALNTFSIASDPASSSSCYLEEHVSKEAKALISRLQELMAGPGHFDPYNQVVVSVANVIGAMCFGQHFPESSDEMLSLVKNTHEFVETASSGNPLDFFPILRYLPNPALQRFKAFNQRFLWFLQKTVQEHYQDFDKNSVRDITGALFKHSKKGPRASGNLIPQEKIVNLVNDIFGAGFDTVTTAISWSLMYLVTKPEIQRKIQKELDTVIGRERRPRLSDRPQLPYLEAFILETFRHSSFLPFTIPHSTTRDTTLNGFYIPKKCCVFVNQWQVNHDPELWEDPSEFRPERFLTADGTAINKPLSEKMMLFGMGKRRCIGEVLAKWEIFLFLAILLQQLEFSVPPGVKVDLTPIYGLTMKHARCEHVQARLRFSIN
Glucocorticoid receptor (Homo sapiens), sequence (P04150 whole entry, looked up): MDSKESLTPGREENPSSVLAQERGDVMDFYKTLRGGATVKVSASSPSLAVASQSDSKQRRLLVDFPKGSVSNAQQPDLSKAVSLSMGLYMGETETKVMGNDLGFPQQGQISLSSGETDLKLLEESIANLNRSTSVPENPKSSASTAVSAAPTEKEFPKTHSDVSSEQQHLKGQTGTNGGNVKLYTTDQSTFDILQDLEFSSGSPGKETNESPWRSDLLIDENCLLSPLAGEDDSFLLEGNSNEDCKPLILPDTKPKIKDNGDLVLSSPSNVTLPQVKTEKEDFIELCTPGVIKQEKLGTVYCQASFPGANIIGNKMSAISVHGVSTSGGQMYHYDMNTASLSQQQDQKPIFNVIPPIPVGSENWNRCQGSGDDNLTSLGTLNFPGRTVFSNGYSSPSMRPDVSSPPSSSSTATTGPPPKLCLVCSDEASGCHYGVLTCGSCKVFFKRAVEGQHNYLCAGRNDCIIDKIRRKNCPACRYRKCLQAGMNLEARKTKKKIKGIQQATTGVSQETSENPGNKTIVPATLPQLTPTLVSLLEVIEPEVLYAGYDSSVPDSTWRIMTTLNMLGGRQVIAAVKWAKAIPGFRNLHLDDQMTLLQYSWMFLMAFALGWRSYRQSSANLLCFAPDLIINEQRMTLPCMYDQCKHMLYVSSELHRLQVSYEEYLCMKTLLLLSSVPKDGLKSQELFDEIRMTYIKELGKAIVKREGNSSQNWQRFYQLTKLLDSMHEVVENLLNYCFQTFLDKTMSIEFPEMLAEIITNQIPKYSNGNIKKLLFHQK
Dual specificity protein kinase CLK4 (Homo sapiens), sequence (Q9HAZ1 whole entry, looked up): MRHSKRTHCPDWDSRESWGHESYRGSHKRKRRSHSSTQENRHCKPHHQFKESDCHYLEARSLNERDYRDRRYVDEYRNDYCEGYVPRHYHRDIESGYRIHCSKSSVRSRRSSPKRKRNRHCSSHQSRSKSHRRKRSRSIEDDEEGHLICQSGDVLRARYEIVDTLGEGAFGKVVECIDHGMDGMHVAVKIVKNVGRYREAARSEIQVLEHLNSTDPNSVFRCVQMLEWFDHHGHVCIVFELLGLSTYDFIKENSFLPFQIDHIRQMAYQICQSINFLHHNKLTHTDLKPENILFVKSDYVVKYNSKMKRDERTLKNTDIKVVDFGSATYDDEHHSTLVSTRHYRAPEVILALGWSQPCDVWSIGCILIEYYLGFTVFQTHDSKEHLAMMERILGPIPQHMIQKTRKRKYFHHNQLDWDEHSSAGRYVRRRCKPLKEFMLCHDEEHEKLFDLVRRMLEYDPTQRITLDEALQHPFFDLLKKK
Cytochrome P450 2C19 (Homo sapiens), sequence (P33261 whole entry, looked up): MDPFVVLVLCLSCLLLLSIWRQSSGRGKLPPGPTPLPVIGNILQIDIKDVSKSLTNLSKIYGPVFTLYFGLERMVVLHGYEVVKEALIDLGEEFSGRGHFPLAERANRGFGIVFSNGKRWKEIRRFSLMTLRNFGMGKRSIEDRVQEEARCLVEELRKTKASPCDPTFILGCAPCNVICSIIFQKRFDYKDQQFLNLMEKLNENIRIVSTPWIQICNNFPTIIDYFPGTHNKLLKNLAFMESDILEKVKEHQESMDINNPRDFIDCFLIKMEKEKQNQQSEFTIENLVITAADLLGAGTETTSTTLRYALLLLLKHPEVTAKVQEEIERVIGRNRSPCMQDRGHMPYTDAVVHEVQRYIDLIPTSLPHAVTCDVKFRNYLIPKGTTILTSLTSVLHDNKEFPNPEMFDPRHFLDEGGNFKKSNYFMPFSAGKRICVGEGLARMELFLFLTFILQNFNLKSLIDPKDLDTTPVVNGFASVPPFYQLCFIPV

In the case of `CN1CCN(c2ncc3nc(-c4cc(F)cc(F)c4)c(=O)n(CCC#N)c3n2)CC1`, the Potency in [1] was > 11.4 µM (inactive); in test [2], > 9.22 µM (inactive); in test [3], > 46 µM (inactive); in test [7], 3.16 µM (active). Also, the Potency entry in [4], in test [5], in test [6], in test [9], in test [10] and in test [11] was “inactive” in each case. For the same compound, the Potency result in [12] was “inactive”. Also, the activity change, negative = inhibition in [8] is 1.36% (inactive). Moreover, the max response turned out to be 25.2% in [8] (setting [18]) and 26.1% in [8] (setting [19]).
Turning to `COc1cccc(Cn2c(=O)c(-c3ccccc3)nc3cnc(N4CCN(C)CC4)nc32)c1`, the Potency is > 11.4 µM (inactive) in [1], > 9.22 µM (inactive) in [2], > 46 µM (inactive) in [3] and 3.16 µM (active) in test [7]. The Potency entry in [13], in test [5], in [6], in [9], in test [10] and in [11] was “inactive” in each case. Also, in [12], the Potency result was “inactive”. The activity change, negative = inhibition in test [8] is -6.14% (inactive). Moreover, the max response is 6.94% in test [8] (setting [18]) and -0.577% in test [8] (setting [19]).
Regarding `O=c1c(-c2ccccc2)nc2cnc(Oc3cccc(Cl)c3)nc2n1C[C@H]1CCCO1`, the results for the Potency in test [1], in test [2] and in [3] were > 11.4 µM (inactive), > 9.22 µM (inactive) and > 46 µM (inactive), respectively. Besides, the activity change, negative = inhibition in [14] is -8.22% (inactive); in [8], -16.5% (inactive). Also, the activity, negative = inhibition in test [15] was -8.43% (inactive). The Potency result in test [4], in test [9], in test [10], in [11] and in test [12] was “inactive” each time. The max response in test [8] (setting [18]) was 18.2%; in [8] (setting [19]), -2.39%.
As to `COCCn1c(=O)c(-c2cccs2)nc2cnc(N3CCN(C)CC3)nc21`, the Potency is > 11.4 µM (inactive) in [1]; 15.8 µM (active) in test [13]; > 9.22 µM (inactive) in test [2]; > 46 µM (inactive) in test [3]; 2.51 µM (active) in test [7]. Also, the activity, negative = inhibition in test [15] was 12% (inactive). Further, the Potency result in [4], in test [5], in test [6], in test [9], in test [10] and in test [11] was “inactive” throughout. Also, the activity change, negative = inhibition in [8] was 1.3% (inactive). The figures for the max response in test [8] (setting [18]) and in test [8] (setting [19]) were 18.6% and 19.9%, respectively.
As to `COc1ccc(CNc2ncnc3ccc(-c4ccc(N(C)C)cc4)cc23)c(OC)c1`, the Potency is 2.51 µM (active) in test [13]; > 46 µM (inactive) in test [2]; > 46 µM (inactive) in test [3]; 3.98 µM (active) in test [16]; 3.98 µM (active) in test [17]. In addition, in test [15], the activity, negative = inhibition is -9.37% (inactive). Besides, the Potency entry in [5], in [6], in [9] and in [12] was “inactive” in each case. For the same compound, the activity change, negative = inhibition in [8] was 3.77% (inactive). The figures for the max response in test [8] (setting [18]) and in test [8] (setting [19]) were -26.6% and -24.8%, respectively.
In the case of `CN1CCN(c2ncc3nc(-c4ccccc4)c(=O)n(C4CC4)c3n2)CC1`, the Potency is > 11.4 µM (inactive) in [1], > 9.22 µM (inactive) in test [2], > 46 µM (inactive) in test [3] and 3.98 µM (active) in [7]. Besides, the values for the activity change, negative = inhibition in test [14] and in test [8] were 30% (inactive) and 4.04% (inactive), respectively. For the same compound, the Potency result in [4], in test [5], in test [9], in [10], in test [11] and in test [12] was “inactive” throughout. The values for the max response in [8] (setting [18]) and in test [8] (setting [19]) were 24.3% and 27.3%, respectively.
